Screening data: PubChem BioAssay, National Center for Advancing Translational Sciences (NCATS)
Pol iota inh: DNA polymerase iota (human) inhibition | Q9UNA4 | Pol iota fluorescent replication assay, 10 min | Potency, µM (series often up to 115 µM), without a hit: at the top dose activity, negative = inhibition, usual class: inhibitors | 1% of 390,000 active | AID 588590; note: potency is the fitted concentration of half-maximal effect
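Fluorescent replication assay read twice, at 0 min and 10 min after adding 50 nM (final) substrate. Enzyme (10 nM) and compounds were first incubated 15 min at room temperature; enzyme-free buffer wells were negative controls.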
Pol beta inh-1: blocks human DNA polymerase beta activity. P06746. Pol beta primer extension/strand displacement, fluorescence kinetic. Potency, µM (top dose mostly 114 µM), inactives show at the highest dose activity change, negative = inhibition, actives largely listed as inhibitors. 1.3% of 340,000 active. AID 485314; note: potency is the fitted concentration of half-maximal effect; % is set by controls: 0 for no effect and ±100 for the full control effect
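Kinetic readout of DNA synthesis with strand displacement by Pol beta. Compound and 10 nM enzyme sit 15 min at room temperature; 50 nM substrate starts the reaction, read immediately and at 10 min.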
PI5P4Ka inh: inhibitors of human PI5P4K alpha; 1.2% of 330,000 active; PI5P4Kalpha enzyme, ADP-Glo luminescence, 60 min; stronger effect = lower value; max response, %; AID 652105; P48426; active = max response of -50% or lower; inconclusive = between -30% and -50%; inactive = -30% or higher; note: value at the top dose of about 77 µM; % is set by controls: 0 for no effect and ±100 for the full control effect
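qHTS, 1536-well: enzyme/substrate mix, compound by pin tool, 5 microM ATP final; RT 60 min; ADP-Glo reagents 1 (45 min) then 2 (30 min); luminescence.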
Pol kappa inh: blocks human DNA polymerase kappa activity; Q9UBT6; purified Pol kappa, fluorescent DNA synthesis assay, 10 min; Potency, µM (series often up to 107 µM), for inactives: top-dose activity, negative = inhibition, most hits filed as inhibitors; 0.53% of 400,000 active; note: potency is the fitted concentration of half-maximal effect; % is set by controls: 0 for no effect and ±100 for the full control effect
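Enzyme at 10 nM met test compounds for 15 min at room temperature. Substrate addition (50 nM final) began the reaction, which was monitored by fluorescence at 0 and 10 min.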
WRN helicase inh: WRN helicase (human) inhibition; WRN helicase unwinding, fluorescent forked duplex, kinetic; 0.46% of 360,000 active; Potency, µM (titrated, usually from 114 µM), for inactives: top-dose activity change, negative = inhibition, most hits filed as inhibitors; Q14191; note: potency is the fitted concentration of half-maximal effect; % is set by controls: 0 for no effect and ±100 for the full control effect; nearly all actives have a fitted effect of over 55% in size
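Screening of the MLSMR collection measured strand separation of a quenched forked DNA duplex (100 nM) by 20 nM WRN with 2 mM ATP, all final. Compounds were preincubated with enzyme 15 min at room temperature.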
POLH inh: inhibitors of human DNA polymerase eta. Q9Y253. recombinant Pol eta, fluorescent DNA replication assay. Potency, µM (series often up to 114 µM), inactives show top-dose activity change, negative = inhibition, usual class: inhibitors. 1.2% of 390,000 active; note: potency is the fitted concentration of half-maximal effect; % is set by controls: 0 for no effect and ±100 for the full control effect
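Pol eta at 10 nM preincubated with compounds 15 min at room temperature; reaction started with fluorescent substrate (50 nM final) and read kinetically at 0 and 10 min.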
Pol beta inh-2: Human Pol beta inhibitor hit validation | AID 540280 | Potency, µM, actives largely listed as inhibitors | shares compounds with Pol beta inh-1 | 87% of 250 active | Pol beta primer extension/strand displacement, fluorescence kinetic; calls by dose curve; note: potency is the fitted concentration of half-maximal effect
Klenow inh: inhibits Klenow fragment polymerase in counter-screen. shares compounds with Pol beta inh-1. Klenow exo- polymerase counter-screen, fluorescent DNA substrate. activity change, negative = inhibition, % at 57.1 µM. 250 tested, under 10 active
HIV RT counter: HIV-1 RT inhibition, pol beta selectivity check; HIV-1 RT polymerase activity, counter-screen; shares compounds with Pol beta inh-1; activity % (negative = inhibition, positive = activation), % at 57.1 µM; 250 tested, under 10 active
BAZ2B inh: inhibits human BAZ2B bromodomain, hit validation; shares compounds with Pol kappa inh; AlphaScreen BAZ2B / biotin-H3K14Ac peptide displacement; Potency, µM, usual class: inhibitors; 100% of 25 active; AID 588809; calls by dose curve
AlphaScreen ctr: AlphaScreen signal interference, BAZ2B hit counter-screen; 25 tested, under 10 active; AlphaScreen biotin-His6 peptide bead counterscreen, signal decrease; Potency, µM (series often up to 57.1 µM), for the others: at the top dose activity change, negative = inhibition, actives largely listed as inhibitors; shares compounds with Pol kappa inh;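 active = clear concentration-dependent signal drop in the bead assay lacking the target, so a primary-screen artifact; inconclusive = weak, partial or single-dose response; inactive = no response, so a real primary hit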
TbPGK inh: TbPGK inhibition, hit validation | 79% of 500 active | Potency, µM (titrated, usually from 57.5 µM), inactives show at the highest dose activity change, negative = inhibition, usual class: inhibitors | AID 686980 | TbPGK coupled GAPDH assay, Kinase-Glo luminescence | shares compounds with Pol kappa inh; note: potency is the fitted concentration of half-maximal effect; % is set by controls: 0 for no effect and ±100 for the full control effect; nearly all actives have a fitted effect of over 65% in size
Target sequence (P07378 whole entry, looked up): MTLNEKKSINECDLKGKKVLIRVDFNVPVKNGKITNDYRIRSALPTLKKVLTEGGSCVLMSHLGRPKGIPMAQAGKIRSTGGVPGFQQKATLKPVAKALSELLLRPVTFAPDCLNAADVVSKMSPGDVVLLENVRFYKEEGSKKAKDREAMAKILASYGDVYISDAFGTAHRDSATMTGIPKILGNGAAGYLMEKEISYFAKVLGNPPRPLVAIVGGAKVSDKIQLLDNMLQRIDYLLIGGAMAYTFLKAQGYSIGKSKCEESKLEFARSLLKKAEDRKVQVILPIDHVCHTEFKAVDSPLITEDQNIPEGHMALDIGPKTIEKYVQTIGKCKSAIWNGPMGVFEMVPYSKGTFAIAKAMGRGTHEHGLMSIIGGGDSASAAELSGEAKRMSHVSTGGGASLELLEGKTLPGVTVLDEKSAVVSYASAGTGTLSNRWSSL
An asterisk follows results filed as active; [ ] = dose if it differs, or a comment. Only some compounds are listed: those with a hit (about 2.8% of all), similar ones and a draw of the others. Unless noted, calls come from the whole dose curve; as a rule, active = well fitted curve in the direction sought with a large enough effect; inconclusive = small, poorly fitted or top-dose-only effect, or another doubt; inactive = no such curve, though single readings can be large; an effect the other way counts as inactive or inconclusive.

How did COc1ccccc1N1C(=O)NC(=O)/C(=C\c2cnn(-c3ccccc3)c2)C1=O do in these assays?
Pol iota inh: 18µM*; Pol beta inh-1: 25µM*; PI5P4Ka inh: inconclusive; Pol kappa inh: -18%; WRN helicase inh: inconclusive; POLH inh: 40µM*

Results for CC(=O)CC(c1ccccc1)c1c(O)c2cccc(O)c2oc1=O (stereo not given) ?
Pol kappa inh: inactive

How did Cc1ccc(F)cc1NC(=O)c1ccc(Cn2nc(N3CCN(c4ccccc4)CC3)ccc2=O)o1 do in these assays?
Pol iota inh: inconclusive; Pol beta inh-1: inconclusive; Pol kappa inh: -11%; POLH inh: 79µM*

What do the screens show for `CCN(CC)C(=O)c1ccc2c(c1)C1C(Cl)C(Sc3ccccc3[N+](=O)[O-])CC1C(C(=O)O)N2` (stereo not given)?
Pol iota inh: inconclusive; Pol beta inh-1: 50µM*; PI5P4Ka inh: -59*; Pol kappa inh: inconclusive; WRN helicase inh: -27%; POLH inh: 18µM*

What do the screens show for `O=c1c2ccccc2nc(CSc2ncnc3nc[nH]c23)n1-c1ccccc1`?
Pol iota inh: 18%; Pol beta inh-1: -26%; Pol kappa inh: -21%; WRN helicase inh: -4%; POLH inh: 6%

Results for CN[C@@H](Cc1c[nH]c2ccccc12)C(=O)O ?
Pol kappa inh: -8%[19.4 µM]

Results for O=[N+]([O-])c1cc(C(F)(F)F)c(Cl)c([N+](=O)[O-])c1Nc1ncc(C(F)(F)F)cc1Cl ?
Pol iota inh: inconclusive; Pol kappa inh: -31%

Results for COC(=O)COc1ccc(C[C@@H](C)NC[C@H](O)c2cccc(Cl)c2)cc1 ?
Pol kappa inh: 9%[60.1 µM]

What do the screens show for `Cc1cccc(N2C(=O)/C(=C/N3CCN(C(=O)c4ccco4)CC3)C(=O)NC2=S)c1`?
Pol iota inh: 3%; Pol beta inh-1: 9%; PI5P4Ka inh: inconclusive; Pol kappa inh: -4%; WRN helicase inh: inconclusive; POLH inh: -6%

How did CNc1ccc2oc(C[C@@H]3OC4(CC[C@@H]3C)O[C@H](C(C)C(=O)c3ccc[nH]3)[C@H](C)C[C@H]4C)nc2c1C(=O)O (stereo not given in full) do in these assays?
Pol kappa inh: -6%[60.1 µM]

How did CCCN1CCc2cccc3c2C1Cc1ccc(O)c(O)c1-3 (stereo not given) do in these assays?
Pol iota inh: inconclusive; Pol beta inh-1: -1%[57.1 µM]; Pol kappa inh: -1%[19.4 µM]; POLH inh: -8%[57.1 µM]

What do the screens show for `CCN(CC)C(=O)c1ccc2c(c1)C1C=CCC1C(C(=O)O)N2` (stereo not given)?
Pol iota inh: 13µM*; Pol beta inh-1: 35µM*; PI5P4Ka inh: inconclusive; Pol kappa inh: inconclusive; WRN helicase inh: 45µM*; POLH inh: 4µM*; TbPGK inh: inconclusive

What do the screens show for `CCOC(=O)CSCCOc1ccc(C=C2C(=O)NC(=O)NC2=O)cc1OC`?
Pol iota inh: 16%; Pol beta inh-1: 0%; PI5P4Ka inh: inconclusive; Pol kappa inh: -9%; WRN helicase inh: inconclusive; POLH inh: 2%

Results for CN1C(=O)NC(=O)/C(=C\c2ccc([N+](=O)[O-])o2)C1=O ?
Pol iota inh: 2.5µM*; Pol beta inh-1: 100µM*; PI5P4Ka inh: -102*; Pol kappa inh: 14µM*; WRN helicase inh: 25µM*; POLH inh: 2.2µM*; TbPGK inh: 1.8µM*

How did Cc1ccc(C)c(N2CCN(C(=O)CCS(=O)(=O)c3ccc4c(c3)oc(=O)n4C)CC2)c1 do in these assays?
Pol iota inh: 57%; Pol beta inh-1: 0%; PI5P4Ka inh: -8; Pol kappa inh: 0%; WRN helicase inh: -5%; POLH inh: -21%

How did CN(C)C1C(=O)C(C(N)=O)=C(O)C2(O)C(=O)C3=C(O)c4c(O)cccc4C(C)(O)C3C(O)C12 (stereo not given) do in these assays?
Pol iota inh: -8%; Pol beta inh-1: 11µM*; PI5P4Ka inh: -54*; Pol kappa inh: -4%; WRN helicase inh: -35%; POLH inh: -9%

Results for CCN(CC)P(=O)(NC(=O)C(Cl)(Cl)Cl)N(CC)CC.[Cl-].[Cl-].[Cl-].[Nd+3] ?
Pol iota inh: inconclusive; Pol beta inh-1: inconclusive; PI5P4Ka inh: -10; Pol kappa inh: 79µM*; WRN helicase inh: inconclusive; POLH inh: inconclusive; TbPGK inh: inconclusive

How did Cc1nn(Cc2ccccc2)c(C)c1C=C1C(=O)NC(=O)NC1=O do in these assays?
Pol iota inh: 10%; Pol beta inh-1: 48%; PI5P4Ka inh: -28; Pol kappa inh: -9%; WRN helicase inh: -32%; POLH inh: 3%

Results for O=[N+]([O-])c1ccc(NCc2ccccc2)c2nonc12 ?
Pol iota inh: 32µM*; Pol beta inh-1: 1%; PI5P4Ka inh: -1; Pol kappa inh: -26%; WRN helicase inh: -1%; POLH inh: -25%

How did CCn1c(O)c(/C=N/NC(=O)c2ccccc2)c(=O)[nH]c1=S do in these assays?
Pol iota inh: 61%; Pol beta inh-1: 15%; PI5P4Ka inh: inconclusive; Pol kappa inh: 0%; WRN helicase inh: 2%; POLH inh: -21%

Results for C=C(C)C(=O)Nc1cccc(C2=NOC3(C2)C[C@H](C(N)=O)N(C(=O)CC)C3)c1 (stereo not given in full) ?
Pol iota inh: inconclusive; Pol beta inh-1: 3.5µM*; PI5P4Ka inh: -17; Pol kappa inh: 79µM*; WRN helicase inh: -6%; POLH inh: 11µM*; Pol beta inh-2: 8.9*; Klenow inh: -17; HIV RT counter: 1; BAZ2B inh: 7.1*; AlphaScreen ctr: -3%

Results for COC[C@H]1OC(=O)c2coc3c2[C@@]1(C)C1=C(C3=O)[C@@H]2CCC(=O)[C@@]2(C)C[C@H]1OC(C)=O ?
Pol iota inh: 89µM*; PI5P4Ka inh: inconclusive; Pol kappa inh: -26%; WRN helicase inh: inconclusive; POLH inh: -8%

How did C[C@H](NC(=O)[C@@H](N)Cc1ccc(O)cc1)C(=O)NCC(=O)N(C)[C@@H](Cc1ccccc1)C(=O)NCCO do in these assays?
Pol kappa inh: 3%[19.4 µM]
